# Measurements from PubChem BioAssay (EPA / NIEHS).
# Inconclusive results are not listed. Activity calls are given as the source filed them. The calls were made as follows: active = hit-call score of the fitted dose curve at least 0.9, where 1 is the maximum; inconclusive = response in the unintended direction; inactive = score below 0.9.
# Molecular target: human Phosphodiesterase 4A1 (PDE4A1), PDE4A (gene 5141) (UniProt P27815)
# Assay: NVS_ENZ_hPDE4A1: NovaScreen (NVS) Enzymatic Assay for human Phosphodiesterase 4A1 (PDE4A1) (AID 2283191)
# Experimental: NVS_ENZ_hPDE4A1 is a biochemical, single-readout assay that uses extracted gene-proteins in a cell-free assay. Measurements were taken 1 hour after chemical dosing in a 384-well plate.NVS_ENZ_hPDE4A1 is one of one assay component(s) measured or calculated from the NVS_ENZ_hPDE4A1 assay. It is designed to make measurements of enzyme activity, a form of enzyme reporter, as detected with fluorescence intensity signals by Fluorescence and electrophoretic mobility shift technology.Data from the assay component NVS_ENZ_hPDE4A1 was analyzed into 1 assay endpoint. This assay endpoint, NVS_ENZ_hPDE4A1, was analyzed in the positive analysis fitting direction relative to DMSO as the negative control and baseline of activity. Using a type of enzyme reporter, loss-of-signal activity can be used to understand changes in the enzymatic activity as they relate to the gene PDE4A. Furthermore, this assay endpoint can be referred to as a primary readout, because this assay has produced multiple assay endpoints where this one serves a enzymatic activity function. To generalize the intended target to other relatable targets, this assay endpoint is annotated to the esterase intended target family, where the subfamily is phosphodiesterase.
# Binding assays used specific radioligands (tritiated, iodinated) with non-radioactive competitive displacement ligands in agonist or antagonist protocols (as indicated) and various reference compounds and inhibitors to titrate specific binding to receptors and transporters. Most enzyme assays (CYPs, kinases, phosphatases, proteases, HDACs) used recombinant protein and specific substrates (fluorescence mostly, some colorimetric and radioactive) and inhibitors, followed by a biochemical separation of substrate and product. All assays for the biochemical HTS were initially run in duplicate at a single concentration (10 uM for CYP450 assays and 25 uM for all others). Assay-chemical combinations meeting a pre-defined threshold (e.g., 30% inhibition and other criteria defined below) were then run in singleton concentration-response format with maximum concentration of 20 uM for CYPs and 50 uM for all others. Each assay was run with positive and negative controls, and concurrent controls on every plate. The follow-up (secondary) screen tested active chemical-pairs in concentration series, as well as a few additional assays not tested in the primary screen, some selected negative inactives, and several cases re-run in the concentration series for confirmatory purposes.
# Sequence of human Phosphodiesterase 4A1 (PDE4A1), PDE4A (gene 5141) (P27815 whole entry, looked up): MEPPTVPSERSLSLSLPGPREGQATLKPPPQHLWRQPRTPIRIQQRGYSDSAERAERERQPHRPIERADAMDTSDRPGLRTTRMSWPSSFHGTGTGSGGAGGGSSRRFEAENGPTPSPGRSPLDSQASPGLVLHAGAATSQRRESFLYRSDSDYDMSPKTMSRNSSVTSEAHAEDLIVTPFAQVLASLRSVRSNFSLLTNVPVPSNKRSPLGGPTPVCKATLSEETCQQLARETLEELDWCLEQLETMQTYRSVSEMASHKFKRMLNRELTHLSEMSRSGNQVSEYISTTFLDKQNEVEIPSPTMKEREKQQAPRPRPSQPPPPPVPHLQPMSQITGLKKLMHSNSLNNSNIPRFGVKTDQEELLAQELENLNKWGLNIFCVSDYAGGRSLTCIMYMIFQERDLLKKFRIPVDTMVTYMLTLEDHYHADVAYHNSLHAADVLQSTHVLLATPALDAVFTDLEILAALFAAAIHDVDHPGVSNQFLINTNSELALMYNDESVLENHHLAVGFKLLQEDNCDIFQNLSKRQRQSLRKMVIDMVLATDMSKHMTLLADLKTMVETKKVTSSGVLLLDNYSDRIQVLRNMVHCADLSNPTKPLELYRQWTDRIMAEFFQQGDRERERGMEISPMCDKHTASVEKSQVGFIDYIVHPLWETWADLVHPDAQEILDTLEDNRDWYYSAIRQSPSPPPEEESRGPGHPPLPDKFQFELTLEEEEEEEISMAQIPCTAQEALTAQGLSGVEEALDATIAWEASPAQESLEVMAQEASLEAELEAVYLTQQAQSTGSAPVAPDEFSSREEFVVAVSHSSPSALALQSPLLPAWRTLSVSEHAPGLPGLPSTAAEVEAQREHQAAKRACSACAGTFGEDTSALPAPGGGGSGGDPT
Compound,outcome,AC50
COc1cccc(-c2ccc(/C=C\CN3CCCCCC3)cc2Cl)c1,inactive,
COc1ccc(-n2nc(C(F)F)cc2-c2ccc(S(C)=O)cc2)cc1 (stereo not given),,2.29 nM (active)
CCCCCCc1ccc(O)cc1O,,39200 nM (active)
O=C(O)c1cccc(N(Cc2cccnc2)c2ccc(OC(F)F)c(OC(F)F)c2)c1,,4.37 nM (active)
CC[C@H]1CC[C@H](NCc2cc3c(cc2OC)[C@H]2C[C@H]2C(=O)N3C)[C@H](c2ccccc2)N1,inactive,
O=C(O)c1cccc(Oc2ccccc2)c1,inactive,
CC1(C)C(=O)N(Br)C(=O)N1Br,inactive,
CNS(=O)(=O)c1cc(C(=O)N2CCC(CCN3C4CCC3CC(n3c(C)nc5ccccc53)C4)(c3cccc(F)c3)CC2)c(Cl)cc1F (stereo not given),inactive,
O=C(O)CC(O)C(=O)O (stereo not given),inactive,
Cn1c(=O)cc(Oc2ccc(F)cc2F)c2cnc(NCC(C)(C)O)nc21,,914 nM (active)
COC(=O)CC(=O)OC,inactive,
O=C(O)c1cc(N=Nc2ccc(S(=O)(=O)Nc3ccccn3)cc2)ccc1O,inactive,
Cc1ccc(N)cc1O,inactive,
Cn1c(=O)c2c(ncn2C)n(C)c1=O,,25000 nM (active)
C=CCCCCCCCCC(=O)O,inactive,
